Source: PubChem
A selection: hits, their analogues and other compounds. The true share with any hit is near 2.4%.
C diff growth: inhibitors of Clostridium difficile growth; Clostridium difficile clinical isolate growth, OD600, 24 h; stronger effect = lower value; growth activity, negative = inhibition, % at 16 µg/mL (by protocol); actives 0.25% (n = 86,000);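 active means mean growth activity at or below -80% and every replicate also at or below -80%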;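 further: 0% = DMSO wells and -100% = levofloxacin 16 µg/mL wells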
Pf Dd2 inh: P. falciparum Dd2 growth inhibition; activity change, % at 10 µM; SYBR Green, 72 h; stronger effect = lower value; actives 2.3% (n = 94,000); in the data active means activity change below about -80%
Active calls of the source: *; x = no result shown.

SMILES | C diff growth | Pf Dd2 inh
Cc1cccc(S(=O)(=O)N[C@@H]2CC[C@@H](CCNS(=O)(=O)c3ccccc3F)O[C@H]2CO)c1 | x | 3.4
CCCNC(=O)N1CCC2(CC1)CN(S(C)(=O)=O)[C@H](CO)c1c2c2ccc(OC)cc2n1C | 3.1 | -83.3*
C[C@@H]1CN([C@@H](C)CO)C(=O)c2cc(NC(=O)Nc3ccccc3)ccc2O[C@@H](C)CCCCO[C@H]1CN(C)C(=O)Nc1cccc2ccccc12 | -1.8 | -37.1
COc1ccc(NC(=O)N(C)C[C@H]2Oc3cc(-c4ccc(C)cc4)ccc3S(=O)(=O)N([C@@H](C)CO)C[C@@H]2C)cc1 | -1.6 | -74.3
C[C@@H]1CN([C@H](C)CO)C(=O)c2cc(C3=CCCCC3)cnc2O[C@@H]1CN(C)S(C)(=O)=O | x | 20.6
COc1ccc2c3c([nH]c2c1)[C@H](CO)N(Cc1ccc(F)cc1)CC31CCN(C)CC1 | 5.9 | -75.0
COc1ccc(S(=O)(=O)N(C)C[C@H]2Oc3c(NC(=O)CCCCCC(=O)Nc4ccccc4N)cccc3C(=O)N([C@@H](C)CO)C[C@H]2C)cc1 | -5.8 | -92.1*
Cc1ccc(S(=O)(=O)NC[C@H]2CC[C@@H]3[C@@H](CN3Cc3cc(-c4ccccc4)on3)O2)cc1 | -1.5 | 9.1
CCC(=O)Nc1ccc2c(c1)OC[C@H](C)N(Cc1cccnc1)C[C@H](C)[C@H](OC)CN(C)C2=O | x | 0.8
Cc1noc(C)c1NC(=O)Nc1cccc2c1O[C@H](CN(C)S(C)(=O)=O)[C@H](C)CN([C@@H](C)CO)C2=O | -3.2 | 9.1
CC(C)NC(=O)N1Cc2cc(C(=O)NCC(F)(F)F)nc(-c3cccc(-c4cc5ccccc5o4)c3)c2[C@H]1CCO | 25.6 | -85.6*
CCCN(C)C[C@@H]1OCCCC[C@H](C)Oc2ccc(NC(=O)C3CCCCC3)cc2C(=O)N([C@@H](C)CO)C[C@@H]1C | 9.2 | -82.8*
COc1cccc(C#Cc2ccc([C@H]3[C@@H](CO)N(C(=O)C4CCCC4)[C@H]3C#N)cc2)c1 | -15.7 | -93.5*
N#C[C@@H]1[C@@H](c2ccc(C#Cc3ccc(F)cc3)cc2)[C@H](CO)N1C(=O)C1CCCC1 | 6.8 | -86.0*
C[C@H]1CN([C@@H](C)CO)C(=O)c2c(c3ccccc3n2C)-c2ccccc2CO[C@@H]1CN(C)S(=O)(=O)c1ccsc1 | 4.5 | -80.3*
C[C@H]1CN([C@@H](C)CO)C(=O)Cc2cc(NC(=O)CCCCCC(=O)Nc3ccccc3N)ccc2O[C@@H]1CN(C)Cc1ccc2c(c1)OCO2 | -4.8 | -40.3
C[C@H]1CCCCO[C@@H](CN(C)Cc2ccc(C(=O)O)cc2)[C@@H](C)CN([C@@H](C)CO)C(=O)c2cc(NS(=O)(=O)c3ccc(F)cc3)ccc2O1 | -6.8 | -37.8
Cc1ccccc1-c1ccc([C@@H]2[C@H](CO)N3CCCCN(C(=O)Nc4cccc(F)c4)C[C@@H]23)cc1 | -95.5* | -36.2
COc1ccc2c3c(n(C)c2c1)[C@@H](CO)N(CC1CCCC1)CC31CCN(C(=O)Nc2ccccc2)CC1 | 43.7 | -84.1*
COc1ccccc1-c1cccc(-c2nc(C(=O)N3CCOCC3)cc3c2[C@H](CCO)N([S@@](=O)C(C)(C)C)C3)c1 | x | -9.3
CCCC#Cc1ccc2c(c1)O[C@H](CN(C)Cc1ccncc1)[C@@H](C)CN([C@H](C)CO)S2(=O)=O | 4.9 | -59.8
COc1ccccc1-c1ccccc1[C@H]1[C@@H](C#N)N(C(=O)C2CC2)[C@@H]1CO | -2.0 | 34.9
C[C@@H](NC(=O)C[C@@H]1C=C[C@@H](NC(=O)CN2CCOCC2)[C@@H](CO)O1)c1ccccc1 | x | 13.1
C[C@@H]1CN([C@@H](C)CO)C(=O)c2cc(C#Cc3ccccc3F)cnc2O[C@H]1CN(C)C(=O)Cc1ccncc1 | 1.5 | -24.2
N#C[C@@H]1[C@H](c2ccc(C3=CCCC3)cc2)[C@H](CO)N1C(=O)NC1CCCCC1 | -4.9 | -36.9
SMILES | C diff growth | Pf Dd2 inh
C[C@@H]1CN([C@@H](C)CO)C(=O)c2cccc(NS(=O)(=O)c3ccccc3)c2O[C@@H]1CN(C)Cc1ccc(Oc2ccccc2)cc1 | 44.1 | -62.9
COc1ccccc1-c1ccccc1[C@H]1[C@H](C#N)N(C(=O)C2CCC2)[C@H]1CO | -10.5 | -84.6*
Cc1ccccc1-c1ccc(C2[C@@H]3CN(Cc4ccc5c(c4)OCO5)C[C@H]2N3)cc1 (some centres not stated) | -94.4* | -6.6
COCC#Cc1cnc2c(c1)C(=O)N([C@H](C)CO)C[C@H](C)[C@@H](CN(C)C(=O)NC1CCCC1)O2 | 7.1 | 55.1
C[C@@H]1CN([C@@H](C)CO)C(=O)c2ccccc2-c2ccccc2CO[C@@H]1CN(C)C(=O)Nc1cccc(Cl)c1Cl | -6.0 | -64.6
COc1ccc2c3c(n(C)c2c1)[C@H](CO)N(C(=O)c1ccc(F)cc1)CC31CCN(C(=O)c2ccc(F)cc2)CC1 | 9.4 | -57.8
C[C@@H]1CN([C@@H](C)CO)C(=O)c2c(c3ccccc3n2C)-c2ccccc2CO[C@@H]1CN(C)S(C)(=O)=O | x | -19.2
COc1ccc(NC(=O)Nc2ccc3c(c2)C(=O)N([C@H](C)CO)C[C@@H](C)[C@@H](CN(C)S(=O)(=O)c2cccs2)OCCCC[C@H](C)O3)cc1 | 2.0 | 1.6
C[C@@H]1CCCCO[C@H](CN(C)S(=O)(=O)c2ccc(F)cc2)[C@H](C)CN([C@H](C)CO)C(=O)c2cc(NC(=O)Nc3cccc4ccccc34)ccc2O1 | -5.0 | -79.1
O=C(c1cnccn1)N1CC(=O)N2[C@@H](CO)[C@H](c3ccc(C#CCc4ccccc4)cc3)[C@@H]2C1 | -13.0 | -88.1*
O=C(C1CCCC1)N1CC[C@@H]2[C@H]1c1cc(-c3cccc(F)c3)ccc1N[C@@H]2CO | 59.9 | -81.8*
C[C@@H]1CN([C@@H](C)CO)C(=O)c2c(c3ccccc3n2C)-c2ccccc2CO[C@@H]1CN(C)Cc1ccc(O)cc1 | -7.0 | -41.7
Cc1ccc(-c2ccc3c(c2)O[C@H](CN(C)C(=O)C2CC2)[C@@H](C)CN([C@H](C)CO)S3(=O)=O)cc1 | x | -12.7
C[C@@H]1CCCCO[C@H](CN(C)C(=O)Nc2cccc3ccccc23)[C@H](C)CN([C@@H](C)CO)C(=O)c2cc(NC(=O)C3CCCCC3)ccc2O1 | 9.2 | -73.0
COCC#Cc1ccc2c(c1)O[C@H](CN(C)C(=O)NC(C)C)[C@@H](C)CN([C@@H](C)CO)S2(=O)=O | -2.3 | x
C[C@@H]1CN([C@@H](C)CO)S(=O)(=O)c2ccc(C3=CCCCC3)cc2O[C@H]1CN(C)CC1CC1 | x | -37.2
CCCNC(=O)C[C@@H]1CC[C@H]2[C@@H](COc3ccc(NC(=O)c4ccc(OC)cc4)cc3C(=O)N2C)O1 | -1.6 | -12.8
C[C@H]1CN([C@@H](C)CO)C(=O)Cc2cc(NC(=O)Cc3ccccc3)ccc2O[C@@H]1CN(C)Cc1ccc(C(=O)Nc2ccccc2N)cc1 | 12.0 | -88.2*
N#Cc1ccc(-c2ccc(C3[C@@H]4CN(C(=O)C5CCCC5)C[C@H]3N4)cc2)cc1 (some centres not stated) | 2.5 | -80.8*
